# Hit rate of the full screen: of about 5,500 compounds, about 2,000 (36%) were called active. Inconclusive results (about 18%) are left out. This is one part of the list. A number with no mark means an inactive call. No stated cut-off is given here; in the data, active means normalized growth mostly below about 0.91 (no sharp cut-off); inconclusive means no clear call, values can overlap the other calls; inactive means mostly above about 0.92.
# Experiment: chemical genetic growth profiling, strain panel (AID 1159580);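 further: tested at 20 µM; growth read once vehicle control cultures reached saturation at 30 °C; 1 = growth at the plate median or of vehicle wells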
# Conditions: S. cerevisiae deletion strains, growth OD
# [1] = locus YAL013W, strain DEP1, stronger effect = lower value
# [2] = locus YBR229C, strain ROT2, stronger effect = lower value
# [3] = locus YDL101C, strain DUN1, stronger effect = lower value
# [4] = locus YDR150W, strain NUM1, stronger effect = lower value
# [5] = locus YEL061C, strain CIN8, stronger effect = lower value
# [6] = locus YGR078C, strain PAC10, stronger effect = lower value
# [7] = locus YHR030C, strain SLT2, stronger effect = lower value
# [8] = locus YHR087W, strain rtc3, stronger effect = lower value
# [9] = locus YJL187C, strain SWE1, stronger effect = lower value
# [10] = locus YJR043C, strain POL32, stronger effect = lower value
# [11] = locus YJR075W, strain HOC1, stronger effect = lower value
# [12] = locus YLR039C, strain RIC1, stronger effect = lower value
# [13] = locus YLR058C, strain SHM2 (second series), stronger effect = lower value
# [14] = locus YLR085C, strain ARP6, stronger effect = lower value
# [15] = locus YLR262C, strain YPT6, stronger effect = lower value
# [16] = locus YML094W, strain GIM5, stronger effect = lower value
# [17] = locus YMR219W, strain ESC1, stronger effect = lower value
# [18] = locus YMR263W, strain SAP30, stronger effect = lower value
# [19] = locus YNL153C, strain GIM3, stronger effect = lower value
# [20] = locus YNL298W, strain CLA4 (second series), stronger effect = lower value
# [21] = locus YNL322C, strain KRE1, stronger effect = lower value
# [22] = locus YNR030W, strain Alg12, stronger effect = lower value
# [23] = locus YPL055C, strain LGE1, stronger effect = lower value
# [24] = locus YPL241C, strain CIN2, stronger effect = lower value
# [25] = locus YPR135W, strain CTF4, stronger effect = lower value
compound,measurement,setting,value
CC(C)(C)c1ccc(-c2nc(-c3cc(C(C)(C)C)c(O)c(C(C)(C)C)c3)cs2)cc1,normalized growth,[1],1.01
same,normalized growth,[2],1
same,normalized growth,"locus YCL061C, strain MRC1, stronger effect = lower value",1.03
same,normalized growth,[3],1.02
same,normalized growth,"locus YDL134C, strain PPH21, stronger effect = lower value",1.02
same,normalized growth,[4],0.912
same,normalized growth,[5],1.03
same,normalized growth,[6],1.02
same,normalized growth,[7],1.09
same,normalized growth,[8],1.01
same,normalized growth,[9],1.01
same,normalized growth,[10],1.01
same,normalized growth,[11],1.03
same,normalized growth,[12],1.08
same,normalized growth,[13],1.01
same,normalized growth,[14],1.21
same,normalized growth,[15],1.04
same,normalized growth,[16],1.03
same,normalized growth,[17],1.01
same,normalized growth,[18],0.947
same,normalized growth,[19],0.988
same,normalized growth,[20],1.05
same,normalized growth,[21],1.01
same,normalized growth,[22],1.03
same,normalized growth,[23],1.17
same,normalized growth,[24],1.13
same,normalized growth,[25],1.07
Cc1ccc2nc(-c3ccc(Cl)cc3)cn2c1,normalized growth,"locus YAR019C, strain CDC15, stronger effect = lower value",0.961
same,normalized growth,"locus YBL105C, strain PKC1, stronger effect = lower value",0.97
same,normalized growth,"locus YBR135W, strain CKS1, stronger effect = lower value",0.968
same,normalized growth,"locus YBR136W, strain MEC1, stronger effect = lower value",0.968
same,normalized growth,"locus YBR160W, strain CDC28, stronger effect = lower value",0.954
same,normalized growth,"locus YDL017W, strain CDC7, stronger effect = lower value",0.964
same,normalized growth,"locus YDL028C, strain MPS1, stronger effect = lower value",0.974
same,normalized growth,[3],0.969
same,normalized growth,"locus YDL108W, strain KIN28, stronger effect = lower value",0.971
same,normalized growth,"locus YDL132W, strain cdc53, stronger effect = lower value",0.962
same,normalized growth,"locus YDL214C, strain PRR2, stronger effect = lower value",0.95
same,normalized growth,"locus YDR052C, strain DBF4, stronger effect = lower value",0.972
same,normalized growth,"locus YDR054C, strain cdc34, stronger effect = lower value",0.949
same,normalized growth,"locus YDR226W, strain ADK1, stronger effect = lower value",0.959
same,normalized growth,"locus YDR477W, strain SNF1, stronger effect = lower value",0.933
same,normalized growth,"locus YER123W, strain YCK3, stronger effect = lower value",0.89
same,normalized growth,"locus YER133W, strain GLC7, stronger effect = lower value",0.923
same,normalized growth,"locus YFL009W, strain cdc4, stronger effect = lower value",0.967
same,normalized growth,"locus YFL029C, strain CAK1, stronger effect = lower value",0.956
same,normalized growth,"locus YFR003C, strain YPI1, stronger effect = lower value",0.97
same,normalized growth,"locus YFR019W, strain FAB1, stronger effect = lower value",0.944
same,normalized growth,"locus YFR028C, strain CDC14, stronger effect = lower value",0.958
same,normalized growth,"locus YGR040W, strain KSS1, stronger effect = lower value",0.911
same,normalized growth,"locus YGR052W, strain FMP48, stronger effect = lower value",0.974
same,normalized growth,"locus YGR092W, strain DBF2, stronger effect = lower value",0.903
same,normalized growth,[7],0.889
same,normalized growth,"locus YHR079C, strain IRE1, stronger effect = lower value",0.936
same,normalized growth,"locus YHR082C, strain KSP1, stronger effect = lower value",1
same,normalized growth,"locus YHR205W, strain SCH9, stronger effect = lower value",0.966
same,normalized growth,"locus YIL147C, strain SLN1, stronger effect = lower value",0.975
same,normalized growth,"locus YJL095W, strain BCK1, stronger effect = lower value",0.948
same,normalized growth,"locus YJL128C, strain PBS2, stronger effect = lower value",0.966
same,normalized growth,"locus YJL157C, strain FAR1, stronger effect = lower value",0.92
same,normalized growth,"locus YJR016C, strain ILV3, stronger effect = lower value",0.97
same,normalized growth,"locus YJR066W, strain TOR1 (second series), stronger effect = lower value",0.937
same,normalized growth,"locus YJR066W, strain TOR1, stronger effect = lower value",0.953
same,normalized growth,"locus YKL048C, strain ELM1, stronger effect = lower value",0.956
same,normalized growth,"locus YKL067W, strain YNK1, stronger effect = lower value",0.936
same,normalized growth,"locus YKL101W, strain HSL1, stronger effect = lower value",0.953
same,normalized growth,"locus YKL193C, strain SDS22, stronger effect = lower value",0.961
same,normalized growth,"locus YKL203C, strain TOR2, stronger effect = lower value",0.97
same,normalized growth,"locus YLR113W, strain HOG1, stronger effect = lower value",0.906
same,normalized growth,"locus YLR133W, strain CKI1, stronger effect = lower value",0.953
same,normalized growth,"locus YLR403W, strain SFP1, stronger effect = lower value",0.93
same,normalized growth,"locus YML070W, strain DAK1, stronger effect = lower value",0.91
same,normalized growth,"locus YMR001C, strain CDC5, stronger effect = lower value",0.965
same,normalized growth,"locus YMR205C, strain PFK2 (second series), stronger effect = lower value",0.952
same,normalized growth,"locus YMR277W, strain FCP1, stronger effect = lower value",0.961
same,normalized growth,"locus YNL006W, strain LST8, stronger effect = lower value",0.962
same,normalized growth,"locus YNL020C, strain ARK1, stronger effect = lower value",0.946
same,normalized growth,"locus YNL161W, strain CBK1, stronger effect = lower value",0.961
same,normalized growth,"locus YNL183C, strain NPR1, stronger effect = lower value",0.928
same,normalized growth,"locus YNL207W, strain RIO2, stronger effect = lower value",0.97
same,normalized growth,"locus YNL222W, strain SSU72, stronger effect = lower value",0.958
same,normalized growth,"locus YNL307C, strain MCK1 (second series), stronger effect = lower value",0.907
same,normalized growth,"locus YOL078W, strain AVO1, stronger effect = lower value",0.97
same,normalized growth,"locus YOL136C, strain PFK27, stronger effect = lower value",0.921
same,normalized growth,"locus YOR061W, strain CKA2, stronger effect = lower value",0.948
same,normalized growth,"locus YOR119C, strain RIO1, stronger effect = lower value",0.982
same,normalized growth,"locus YOR231W, strain MKK1, stronger effect = lower value",0.884
same,normalized growth,"locus YOR329C, strain SCD5, stronger effect = lower value",0.969
same,normalized growth,"locus YPL031C, strain PHO85, stronger effect = lower value",0.949
same,normalized growth,"locus YPL153C, strain RAD53, stronger effect = lower value",0.899
same,normalized growth,"locus YPL204W, strain HRR25, stronger effect = lower value",0.9
same,normalized growth,"locus YPL209C, strain IPL1, stronger effect = lower value",0.959
same,normalized growth,"locus YPL256C, strain CLN2, stronger effect = lower value",0.909
same,normalized growth,"locus YPR025C, strain CCL1, stronger effect = lower value",0.969
same,normalized growth,"locus YPR106W, strain ISR1, stronger effect = lower value",0.964
same,normalized growth,"locus YPR111W, strain DBF20, stronger effect = lower value",0.96
same,normalized growth,"strain NNK1, stronger effect = lower value",0.986
same,normalized growth,"strain TSCII, stronger effect = lower value",0.959
Cc1ccc(-c2csc(-c3ccc(Cl)cc3)n2)c(C)c1,normalized growth,[1],0.979
same,normalized growth,[2],0.978
same,normalized growth,[3],0.968
same,normalized growth,[4],0.987
same,normalized growth,[5],0.914
same,normalized growth,[6],0.989
same,normalized growth,[7],0.611 (active)
same,normalized growth,[8],0.956
same,normalized growth,[9],0.994
same,normalized growth,[10],0.994
same,normalized growth,[11],1.01
same,normalized growth,[12],0.926
same,normalized growth,[13],0.988
same,normalized growth,[14],0.753 (active)
same,normalized growth,[15],0.952
same,normalized growth,[16],0.9
same,normalized growth,[17],0.998
same,normalized growth,[18],1.01
same,normalized growth,[19],1.01
same,normalized growth,[20],0.908
same,normalized growth,[21],0.987
same,normalized growth,[22],0.949
same,normalized growth,"locus YOL006C, strain TOP1, stronger effect = lower value",0.686 (active)
same,normalized growth,[23],0.968
same,normalized growth,[24],1.1
same,normalized growth,[25],0.772

# From PubChem BioAssay AID1159580 (chemical genetic matrix, 2015)
